# Source: PubChem
# The list is not random: actives were taken first. Their share in the collection is about 7.4%.
# FLuc counter: qHTS profiling assay for firefly luciferase inhibitor/activator using purifed enzyme and Km concentrations of substrates (counterscreen for miR-21 project); AID 588342, 2011; purified FLuc, Km substrates, luminescence inhibition; 360,000 compounds, 6.9% hits; Luciferin 4-monooxygenase (Photinus pyralis), P08659; Potency, µM (top dose mostly 57.5 µM), inactives show at the top dose activity change, negative = inhibition, actives largely listed as inhibitors;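 further: plate controls were vehicle for no effect and reference inhibitor for full effect; nearly all actives have a fitted effect of over 55% in size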
# Target sequence (P08659 whole entry, looked up): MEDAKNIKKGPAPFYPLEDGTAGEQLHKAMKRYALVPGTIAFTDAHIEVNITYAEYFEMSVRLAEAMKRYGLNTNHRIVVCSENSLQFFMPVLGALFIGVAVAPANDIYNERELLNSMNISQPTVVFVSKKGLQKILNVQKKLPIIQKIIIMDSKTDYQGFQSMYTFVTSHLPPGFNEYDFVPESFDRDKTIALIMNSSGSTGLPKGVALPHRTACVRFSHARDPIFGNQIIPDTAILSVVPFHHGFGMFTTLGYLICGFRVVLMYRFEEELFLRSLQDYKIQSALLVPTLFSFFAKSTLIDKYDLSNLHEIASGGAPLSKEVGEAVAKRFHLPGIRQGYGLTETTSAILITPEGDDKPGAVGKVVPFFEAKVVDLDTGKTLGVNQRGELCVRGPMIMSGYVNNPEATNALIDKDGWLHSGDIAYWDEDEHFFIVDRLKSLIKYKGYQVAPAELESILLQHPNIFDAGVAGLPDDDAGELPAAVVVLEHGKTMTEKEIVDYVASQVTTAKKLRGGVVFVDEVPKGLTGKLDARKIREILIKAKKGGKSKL
#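 Purified P. pyralis luciferase (10nM final) with 10uM D-luciferin and 10uM ATP (Km levels) in 50mM Tris acetate pH 7.5, 10mM Mg acetate, 0.01% Tween-20, 0.05% BSA; qHTS 6-point titration, ~60 µM downward; luminescence read.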
# p53 reactivation: qHTS assay for re-activators of p53 using a Luc reporter. 320,000 compounds, 0.063% hits. Potency, µM (titrated, usually from 92.2 µM), for the others: at the highest dose activity change, positive = activation, hits mostly activators. AID 504706, 2011. H1299 p53-A138V BP100-luciferase reporter, luminescence, 24 h; further: % of control where 0% means no effect; nearly all actives have a fitted effect of over 45% in size
#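 p53-null H1299 cells stably carrying temperature-sensitive p53-A138V and a BP100-luciferase reporter were pinned with compounds (4-point, 1:5 series) and held 24 hrs at 37 deg C. Luminescence was read 10 min after detection reagent.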
# ELG1 genotox: qHTS screen for small molecules that induce genotoxicity in human embryonic kidney (HEK293T) cells expressing luciferase-tagged ELG1; HEK293T ELG1-luciferase reporter, luminescence, 16 h; Potency, µM (highest dose often 46 µM), inactives show at the top dose activity change, positive = activation, actives largely listed as activators; 330,000 compounds, 1.3% hits; AID 504466, 2011; further: % of control where 0% means no effect; nearly all actives have a fitted effect of over 60% in size
#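 Cells (2,000/well) expressing the ELG1-luciferase fusion are dosed by pin tool and kept 16 hr at 37 °C, 5% CO2. Signal comes from ONE-Glo luciferase reagent after 30 min at room temperature.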
# NPC1 promoter act: qHTS Assay for NPC1 Promoter Activators; Huh7 NPC1 promoter luciferase reporter, 24 h; Potency, µM (highest dose often 9.22 µM), inactives show top-dose activation, usual class: activators; 320,000 compounds, 2.4% hits; AID 485313, 2010; further: % of control where 0% means no effect; nearly all actives have a fitted effect of over 60% in size
#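 Huh7 cells stably carrying NPC1 promoter–luciferase, plated in Opti-MEM with 10% FBS for 2 h, were exposed to compound in DMSO for 24 h at 37 °C; luciferase reagent was added for 10 min and luminescence read.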
# SMN2 splice up: qHTS Assay for Enhancers of SMN2 Splice Variant Expression; 210,000 compounds, 2.8% hits; HEK293 SMN2-luciferase splicing reporter, luminescence, 30-36 h; Potency, µM (top dose mostly 46.1 µM), for inactives: at the top dose activity change, positive = activation, hits mostly activators; further: % of control where 0% means no effect; nearly all actives have a fitted effect of over 55% in size
#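 qHTS luciferase splicing reporter: luminescence rises when SMN2 exon 7 is included in transfected HEK293 cells. Compound exposure lasted 30-36 h at 37C, with 4.5 mM final sodium butyrate as control, followed by a ONE-Glo read.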
# Rab9 promoter act: qHTS Assay for Rab9 Promoter Activators; Potency, µM (top dose mostly 9.22 µM), inactives show at the top dose activation, negative = inhibition, usual class: activators; Huh7 Rab9 promoter-luciferase reporter, luminescence, 24 h; AID 485297, 2010; 320,000 compounds, 2.8% hits; further: % of control where 0% means no effect; nearly all actives have a fitted effect of over 60% in size
#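 Promoter activation is measured as luciferase luminescence in Huh7 cells stably transfected with a Rab9 promoter–luciferase construct, following 24 h compound exposure at 37 °C and 10 min reagent incubation at ambient temperature.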
# An asterisk follows results filed as active; ? = inconclusive; · = no result given; [ ] = another dose, or the depositor's remark. The call rests on the fitted dose curve; in most records, active means well fitted curve in the direction sought with a large enough effect; inconclusive means small, poorly fitted or top-dose-only effect, or another doubt; inactive means no such curve, though single readings can be large; an effect the other way counts as inactive or inconclusive. Potency means the concentration at half of the fitted maximal effect.
SMILES,FLuc counter,p53 reactivation,ELG1 genotox,NPC1 promoter act,SMN2 splice up,Rab9 promoter act
COc1ccc2nc(Nc3sc4c(c3C(N)=O)CCCC4)sc2c1,11µM*,?,17%,8%,29%,3%
COC(=O)C1=C(C)NC(=O)/C1=C\c1cc(C)n(-c2cc(C)cc(C)c2)c1C,-13%,1%,-4%,1%,-14%,-1%
NC1(C(=O)O)C[C@H](C(=O)O)[C@H](C(=O)O)C1 (some centres undefined),·,·,·,·,-5%,·
Clc1ccccc1C1Nc2cccc3cccc(c23)N1,?,21%,-8%,-4%,·,11%
CC(C)(CNC(=O)c1ccc(S(=O)(=O)Nc2ccc(Cl)cc2)cc1)N1CCOCC1,-1%,-13%,1%,-4%,·,-2%
Cc1ccc(S(=O)(=O)NCc2ccccc2)cc1C(=O)NC(C)c1ccc(S(N)(=O)=O)cc1 (centres undefined),7%,-3%,-1%,1%,·,2%
COc1cccc(NC(=O)c2cc(-c3ccccn3)nc3ccccc23)c1,-19%,5%,-9%,-3%,·,3%
COc1ccc(C(=O)c2ccccc2O)c(O)c1,1%,-2%,5%,-1%,2%,2%
O=C(NCCc1ccccc1)c1cnc(Cl)c(Cl)c1,24µM*,?,13%,19%,·,14%
Cc1ccc(NC(=S)NC(=O)c2ccc(Br)o2)c(C)c1,9.5µM*,25%,?,?,8.9µM*,2.8µM*
O=C(Cn1ncc2c3ccccc3n(Cc3ccc(F)cc3)c2c1=O)NCCCN1CCCCC1,-4%,·,·,·,4%,·
CCOc1ccc(-c2cccc(NS(=O)(=O)c3ccc(Cl)s3)c2)nn1,15µM*,·,·,·,·,·
Cc1ccc(-c2cc(C(=O)Nc3c(C#N)cnn3C)no2)cc1,6.7µM*,24%,13%,15%,?,27%
O=C(NNC(=S)Nc1ccccc1Cl)c1ccccc1,13µM*,?,?,2.5µM*,·,1.6µM*
O=c1c2cc(-c3ccccc3)sc2nc2n1CCC2,3µM*,19%,1.2µM*,0.5µM*,3.2µM*,0.63µM*
C(=N\Nc1nn[nH]n1)/c1ccccc1,-1%,-1%,3%,-1%,-5%,0%
Cc1ccc(CSc2nnc(-c3cccc4ccccc34)o2)cc1,·,10%,3%,·,·,·
CCC(C)(C)C1CCc2[nH]nc(C(=O)NC(C)C)c2C1 (centres undefined),-5%,-1%,-7%,-9%,·,-7%
COC(=O)c1ccc(OC)c(CN2CCCN(Cc3ccc(C)cc3)S2(=O)=O)c1,-10%,·,·,·,·,·
COc1ccccc1C(=O)Nc1cccc2c1CCCC2,?,?,-4%,-4%,·,-4%
C=CCn1c(C)cc(C(=O)CSc2nnc(NCc3ccccc3)s2)c1C,17µM*,15%,13%,7%,3%,11%
NCc1cccc(-n2cccn2)c1,1%,-2%,3%,2%,-7%,-3%
CC1(C)Cc2c(c(N3CCOCC3)nc3sc(C(N)=O)c(N)c23)CO1,-7%,5%,1%,-1%,·,3%
CCC(C)NC(=O)Cn1c(=O)n(CCCCCC(=O)NCc2ccccc2Cl)c(=O)c2sccc21 (centres undefined),-10%,·,·,·,2%,·
CC(C)(C)C1CCC(=O)N(CCSc2ccccc2)CC1 (centres undefined),7.6µM*,?,?,2.5µM*,·,3.2µM*
SMILES,FLuc counter,p53 reactivation,ELG1 genotox,NPC1 promoter act,SMN2 splice up,Rab9 promoter act
Cc1cccc(C)c1OCc1cc(C(=O)N(Cc2nccn2C)C(C)C)no1,-8%,18%,-9%,6%,·,5%
O=C1C(c2c(O)[nH]c3ccccc23)=Nc2ccccc21,-29%,·,·,20%,-16%,?
O=C(Nc1nnc(-c2cc(Cl)ccc2Cl)o1)c1ccco1,6µM*,3%,?,16%,·,19%
COc1ccc(-n2nnnc2SCC(=O)c2ccc3c(c2)OCCO3)c(OC)c1,?,4%,0%,-1%,-46%,-2%
CCCCNc1sc(S(=O)(=O)CC)nc1S(=O)(=O)c1ccc(C)cc1,-6%,·,·,·,-4%,·
C/C(=N\Nc1ccccc1)c1cc2ccccc2oc1=O,21µM*,0%,12%,10%,·,25%
CCOC(=O)c1[nH]c2ccc(F)cc2c1NC(=O)c1cc(OC)c(OC)c(OC)c1,1%,-10%,1%,0%,22µM*,8%
COc1cccc(Nc2nnc(SCC(=O)N3CCOCC3)s2)c1,19µM*,9%,14%,12%,-8%,15%
O=c1c[n+](CCCC[n+]2cc(=O)o[nH]2)[nH]o1,·,·,·,·,-7%[9.22 µM],·
COc1ccc(C(=O)Oc2ccc3c(c2)OCO3)cc1OC,24µM*,25%,11%,3%,4%,3%
COc1cccc(Sc2nc(-c3ccccc3)ncc2S(C)(=O)=O)c1,17µM*,?,1%,-4%,·,-2%
Cc1ccc(NC(=O)Nc2ccc3snnc3c2)cc1C,24µM*,·,·,·,1%,·
CN(C)c1ccc(C(=O)/C=C/c2ccc(Br)cc2)cc1,1.7µM*,29%,13%,25%,7%,27%
O=C(O)CCC/C=C\CC1C2CCC(O2)C1CNNC(=O)Nc1ccccc1 (centres undefined),·,·,·,·,20%,·
COCC(C)n1c(C)cc(C(=O)Cn2nc(C(=O)O)c3ccccc3c2=O)c1C (centres undefined),7.6µM*,-2%,?,0%,2%,23%
O=c1c2ccccc2oc2cc(NCCCn3ccnc3)ccc12,2.4µM*,·,?,1.1µM*,·,0.71µM*
O=c1c2ccccc2nc2n1CCc1c-2[nH]c2ccccc12,0.95µM*,?,3.3µM*,2.9µM*,7.9µM*,2.9µM*
CC1CCN(c2nnc(-c3cccs3)c3ccccc23)CC1,9.5µM*,?,6%,0%,-1%,8%
COc1ccc(C(=O)OCC(=O)c2ccc(Br)s2)c(OC)c1,?,7%,15%,0%,·,2%
Cc1nc(C)c(-c2ccccc2)c(=O)[nH]1,6%,-1%,0%,-2%,·,5%
CC(=O)N1CCN(c2ccc(NC(=O)c3ccco3)cc2Cl)CC1,?,16%,?,1%,·,30%
